S1P3 antagonist – antagonists of human S1P3 receptor; Q99500; actives 0.27% (n = 170,000); CHO S1P3 NFAT-BLA reporter, FRET fluorescence, antagonist mode; inhibition, % at 4.98 µM;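 active means inhibition above the plate cutoff, the mean inhibition of test wells on that plate plus 3 SD, cut at about 28% in these data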;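 further: cells challenged with S1P at its EC80 of 0.8 µM; blue over green emission ratio from cleaved BLA substrate after 4 h stimulation; 0% = S1P-stimulated wells and 100% = unstimulated DMSO-only wells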
Target sequence (Q99500 whole entry, looked up): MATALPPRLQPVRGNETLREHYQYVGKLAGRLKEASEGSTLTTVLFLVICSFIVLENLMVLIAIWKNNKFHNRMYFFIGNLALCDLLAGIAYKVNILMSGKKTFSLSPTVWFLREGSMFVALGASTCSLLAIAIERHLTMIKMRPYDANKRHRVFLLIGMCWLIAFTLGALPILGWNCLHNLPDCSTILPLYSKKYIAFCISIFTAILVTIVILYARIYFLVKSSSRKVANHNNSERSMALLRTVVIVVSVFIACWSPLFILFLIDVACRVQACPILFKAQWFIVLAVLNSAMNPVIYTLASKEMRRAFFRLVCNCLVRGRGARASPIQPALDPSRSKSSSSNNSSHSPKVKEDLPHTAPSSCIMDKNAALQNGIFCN
ROMK primary – human ROMK K+ channel modulation, primary screen. Tet-inducible ROMK, thallium flux fluorescence; actives lie on both sides. B-score at 10 µM. actives 2% (n = 130,000). AID 1918;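 active means signal ratio slope over the read window, or its plate-corrected B-score, at least 3 SD from the plate mean, either direction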;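 further: B-score of the F/F0 ratio slope over 7 to 12 s after thallium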
S1P4 antagonist – blocks the human S1P4 receptor; O95977; S1P4-expressing cells, antagonist mode, reporter read-out; inhibition, % at 4.98 µM; actives 0.26% (n = 220,000); AID 1510; in the data active means inhibition above about 29%;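 further: 0% = wells stimulated with agonist and 100% = vehicle wells without agonist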
RAM inhibit – blocks the yeast RAM network; S. cerevisiae dse1pr::URA3 reporter, 5-FOA growth OD615, 2 d; analog-sensitive cbk1-as2 kinase mutant strain; inhibition, % at 50 µM; actives 1.8% (n = 190,000); AID 868;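 active means inhibition above a set limit, 3 SD over mean compound inhibition, cut at about 8.4% in these data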;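 further: 0% = DMSO-only wells with no growth and 100% = 10 µM 1-NA-PP1 full growth; inhibition rescues growth on 5-FOA so higher OD means more RAM inhibition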
S1P4 agonist – activates the human S1P4 receptor | S1P4-expressing cell line, agonist reporter assay | actives 0.35% (n = 220,000) | O95977 | activation, % at 4.98 µM; in the data active means activation above about 11%;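 further: 0% = DMSO vehicle and 100% = reference agonist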
Cl transport mod – KCC2 (human) Cl- transport modulation; Q9H2X9; KCC2 cells, thallium flux FluoZin-2 fluorescence; B-score of Tl+ flux slope (higher = more flux/activation; lower = inhibition) at 10 µM; actives 2.2% (n = 190,000); AID 1456;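 active means thallium flux slope and its plate-corrected score both differing from the plate sample mean at a set confidence after two filtering rounds, in either direction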;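 further: slope of fluorescence scaled to starting intensity during 10 to 20 s after thallium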
KCC2 sec1 – confirmation of human KCC2 transport modulators; shares compounds with Cl transport mod; HEK293-KCC2, thallium flux, FluoZin2 fluorescence; hits give high values; actives 15% (n = 3,700); normalised thallium flux (F/F0 slope) at 10 µM;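 active means thallium flux slope above the same plate's solvent-only control mean plus 3 SD; inconclusive means the two replicate wells disagree; inactive means no significant difference from solvent-only control wells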
KCC2 bumet counter – bumetanide-insensitive thallium flux in KCC2 cells with ouabain, counter-screen. HEK293-KCC2 + bumetanide/ouabain, thallium flux FluoZin2; hits give high values. shares compounds with Cl transport mod. actives 49% (n = 3,700). normalized thallium flux at 10 µM. AID 1714;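 active means thallium entry rate above the same plate's blocked-transporter control wells by more than 3 SD; inconclusive means the two repeat wells disagree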;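 further: raw slope of fluorescence over initial fluorescence between 10 and 20 s after thallium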
KCC2 secondary2 – confirmation of human KCC2 transport modulators; actives 23% (n = 3,700); HEK293-KCC2, thallium flux FluoZin2 fluorescence; actives lie on both sides; F/F0 rise rate, 10–20 s post-thallium; shares compounds with Cl transport mod; normalized thallium flux at 10 µM;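 active means thallium flux slope more than 3 SD above or below the plate's solvent-only control mean, mostly below; inconclusive means the two repeat wells disagreed; inactive means no significant shift from solvent-only controls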;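 further: raw slope with 0.1% DMSO as baseline and bumetanide as block control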
HEK counter1 – acts in parental HEK cells, KCC2 counter-screen; shares compounds with Cl transport mod; actives 46% (n = 3,700); HEK293 parental cells, thallium flux FluoZin2, ouabain; baseline-ratio fluorescence slope, 10–20 s after thallium; thallium flux rate (normalised fluorescence) at 10 µM;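 active means thallium flux rate significantly above the same plate's solvent-only control wells, beyond their mean plus 3 SD; inconclusive means the two replicate wells gave conflicting results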
KCC2 retest ouab – KCC2 (human) modulation, ouabain retest | shares compounds with Cl transport mod | HEK293-KCC2, thallium flux FluoZin2 fluorescence; bidirectional: low = inhibitor, high = activator | raw Tl+ flux slope (below DMSO = inhibition, above = activation) at 10 µM | actives 48% (n = 3,700) | AID 1717;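 active means thallium flux slope beyond 3 SD from same-plate DMSO control mean in most replicates, usually higher, sometimes lower; inconclusive means repeat tests gave conflicting results; inactive means no significant difference from controls in most replicates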;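 further: slope of initial-normalized fluorescence between seconds 10 and 20 after thallium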
HEK293 Tl flux2 – counter-screen for KCC2 modulators: effect in parental HEK293 cells; actives 33% (n = 3,700); shares compounds with Cl transport mod; thallium flux slope at 10 µM; AID 1718; thallium flux FluoZin-2 fluorescence slope;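 active means thallium flux slope above the same plate's solvent-control mean plus 3 SD in both duplicate wells; inconclusive means duplicate wells that disagreed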;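 further: run without ouabain in cells lacking the KCC2 cotransporter; slope of fluorescence scaled to its starting value between 10 and 20 s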
The depositor's hits bear a star; ? = inconclusive; . = not tested or not shown. Rows were chosen to be rich in hits. Some 5.1% of all compounds tested hit in one or more screens of this group.

SMILES	S1P3 antagonist	ROMK primary	S1P4 antagonist	RAM inhibit	S1P4 agonist	Cl transport mod	KCC2 sec1	KCC2 bumet counter	KCC2 secondary2	HEK counter1	KCC2 retest ouab	HEK293 Tl flux2
O=C(OCc1csc(-c2ccccc2)n1)c1ccc(O)cc1	-5	0.35	0	-1	0	-2	.	.	.	.	.	.
O=C(O)CCCN=CC1=C(O)C(C(=O)c2ccccc2)CCC1=O (stereo unspecified)	.	0.37	-12	-1	0	0.23	.	.	.	.	.	.
CCc1ccc(OCc2n[nH]c(=S)n2Cc2ccccc2)cc1	-12	0.69	-13	1	0	15*	0.0095	0.036*	0.03	0.015*	?	0.011*
Cc1ccccc1OCC(=O)N(Cc1nc(-c2ccccc2)no1)C(C)C	17	.	4	6	-2	0.26	.	.	.	.	.	.
CCN(c1ccccc1)S(=O)(=O)c1ccc(C(C(=O)OC)C(=O)OC)c([N+](=O)[O-])c1	12	0.64	-19	5	2	0.013	.	.	.	.	.	.
CCOC(=O)c1c(-c2ccccc2)csc1NC(=O)C1CCCO1 (stereo unspecified)	.	-0.042	-8	4	3	-0.96	.	.	.	.	.	.
Cc1ccc(O)c(C(=O)c2cnn(C(=O)COc3ccccc3C#N)c2)c1	-3	-0.28	5	.	1	-2.2	.	.	.	.	.	.
Cc1c(-c2ccccc2)oc2c(C(=O)OCC(=O)Nc3ccc(C(N)=O)cc3)cccc2c1=O	1	.	-12	5	-2	-5*	0.0092	0.0054	0.033	?	0.016*	0.011
C/C(=N\NC(=S)NC1CCCCC1)c1cccs1	-8	.	10	3	-1	57*	0.0048	0.053*	0.043*	0.027*	0.048*	0.029*
CCOC(=O)CC1C(=O)NCCN1S(=O)(=O)c1ccc(C)cc1 (stereo unspecified)	-8	0.85	-14	0	2	0.048	.	.	.	.	.	.
Cc1cc(Cl)ccc1NNC(=O)CCc1ccccc1	12	.	3	.	2	-1.6	.	.	.	.	.	.
O=c1[nH]cnc2scc(-c3ccc(-c4ccccc4)cc3)c12	.	1.3	-12	4	-1	.	.	.	.	.	.	.
COc1cccc(C2Oc3ccccc3C3CC(c4cccs4)=NN32)c1 (stereo unspecified)	2	.	-4	.	1	6.5*	0.017	0.019*	0.032	0.013*	0.02	0.016*
CC1CN(C(=O)Nc2ccc(Br)cc2Cl)CC(C)O1 (stereo unspecified)	-3	-0.0027	-2	3	-1	0.6	.	.	.	.	.	.
Cc1cccc(OCc2n[nH]c(=S)n2Cc2ccccc2)c1	-1	-1.2	-17	0	1	8.9*	0.013*	0.062*	0.033	0.018*	0.026	0.012*
CCOC(=O)/C(=C/c1c[nH]c2ccccc12)NC(C)=O	.	.	-12	1	-1	.	.	.	.	.	.	.
C(=N\NC1=Nc2cccc3cccc1c23)/c1cccnc1	10	-0.39	-5	2	-1	-3.8*	0.0065	?	0.029	0.0071	0.016*	0.01
COc1ccc(NC(=O)CN2CCN(CC(=O)Nc3ccccc3Cl)CC2)cc1Cl	-29	-0.32	-8	1	-1	.	.	.	.	.	.	.
Nc1ncnc2c1ncn2C1OC(CO)C(O)C1N (stereo unspecified)	2	-0.41	-4	.	1	0.62	.	.	.	.	.	.
CC1Cc2ccccc2N1C(=S)NC(=O)c1ccco1 (stereo unspecified)	-19	0.57	4	-1	-4	26*	0.012*	0.056*	0.042*	0.039*	0.049*	0.029*

From PubChem
